Measurements reported in PubChem BioAssay.
Unmarked numbers belong to inactive results. For some assays here: Results with a measured potency or affinity are listed apart. The source made the active and inactive calls. Unless noted, the rule behind the calls is not given here.

Key:
[1] = antimalarial activity against Dd2 strain (AID 2302;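 active = growth inhibition above 50% at the single 2 µM test dose, taken to imply half-maximal potency below 2 µM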;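 note: 0% = DMSO untreated growth and 100% = chloroquine plus artemisinin killed control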); details: P. falciparum Dd2 in RBCs, LDH growth readout, 72 h; at 2 µM; active compounds read high
[2] = HepG2 cytotoxicity, primary screen, cytotoxicity control for P. falciparum antimalarial project, cell-based, ATP luminescence (AID 2303;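 active = inhibition above 50%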;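 note: 0% = DMSO wells and 100% = digitonin-killed cells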); details: HepG2 viability, 24-48 h, at 10 µM, active compounds read high
[3] = target: L-lactate dehydrogenase (Plasmodium falciparum (isolate CDC / Honduras)) (UniProt Q27743); experiment: PfLDH activity inhibition – cell lysate, 3D7 strain, counter-screen for P. falciparum growth inhibition project (AID 2304);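 note: 0% = vehicle and 100% = reference inhibitor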; details: P. falciparum 3D7 crude extract, LDH APAD/NBT absorbance; at 2 µM; active compounds read high
[4] = inhibition of 3D7 malaria parasite growth – strain 3D7 (AID 2306);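 note: 0% = DMSO wells and 100% = chloroquine plus artemisinin control wells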; details: P. falciparum 3D7 erythrocytic growth, LDH absorbance, 72 h; at 2 µM; active compounds read high
[5] = target: Calcium-dependent protein kinase 1 (Plasmodium falciparum (isolate 3D7)) (UniProt P62344); experiment: PfCDPK1 kinase inhibitors, biochemical, TCAMS library (AID 1159585; cut-off not given, nearly all actives have IC50 up to about 0.98 µM;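 note: inhibitors leave more ATP so luminescence rises with inhibition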); details: recombinant PfCDPK1, Kinase-Glo ATP depletion luminescence
[6] = target: Plasmodium falciparum protein kinase 6 (PK6, PF3D7_1337100) (UniProt Q8IDW1); experiment: PfPK6 kinase inhibitors, biochemical, TCAMS library (AID 1159586); details: recombinant PfPK6, Kinase-Glo ATP depletion luminescence
[7] = target: Protein kinase 7 (PK7), Plasmodium falciparum 3D7 (PF3D7_0213400) (UniProt Q7YTF7); experiment: inhibition of Plasmodium PK7 catalytic activity – biochemical, TCAMS antimalarial set, Kinase-Glo luminescence (AID 1159587); details: recombinant PfPK7, Kinase-Glo ATP depletion luminescence
[8] = target: Calcium-dependent protein kinase 4 (Plasmodium falciparum (isolate 3D7)) (UniProt Q8IBS5); experiment: PfCDPK4 kinase inhibitors, biochemical, TCAMS library (AID 1159588; cut-off not given, nearly all actives have IC50 up to about 0.91 µM); details: recombinant PfCDPK4, Kinase-Glo ATP depletion luminescence
Sequence of Calcium-dependent protein kinase 4 (Plasmodium falciparum (isolate 3D7)) (Q8IBS5 whole entry, looked up): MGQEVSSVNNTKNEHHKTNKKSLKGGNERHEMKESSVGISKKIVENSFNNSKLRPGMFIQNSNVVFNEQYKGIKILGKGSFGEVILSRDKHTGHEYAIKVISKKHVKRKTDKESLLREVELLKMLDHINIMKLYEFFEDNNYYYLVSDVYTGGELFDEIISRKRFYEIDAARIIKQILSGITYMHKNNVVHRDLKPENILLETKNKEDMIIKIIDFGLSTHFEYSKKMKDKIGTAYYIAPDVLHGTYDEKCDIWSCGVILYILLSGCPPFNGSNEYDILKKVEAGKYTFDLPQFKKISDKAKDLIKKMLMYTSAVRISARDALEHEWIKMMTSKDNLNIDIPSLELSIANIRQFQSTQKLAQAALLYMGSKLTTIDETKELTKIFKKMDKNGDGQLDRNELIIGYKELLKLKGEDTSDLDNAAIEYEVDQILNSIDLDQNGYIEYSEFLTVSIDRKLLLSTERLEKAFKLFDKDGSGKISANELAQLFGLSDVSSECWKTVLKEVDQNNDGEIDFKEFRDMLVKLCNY

Sequence of Protein kinase 7 (PK7), Plasmodium falciparum 3D7 (PF3D7_0213400) (Q7YTF7 1-343): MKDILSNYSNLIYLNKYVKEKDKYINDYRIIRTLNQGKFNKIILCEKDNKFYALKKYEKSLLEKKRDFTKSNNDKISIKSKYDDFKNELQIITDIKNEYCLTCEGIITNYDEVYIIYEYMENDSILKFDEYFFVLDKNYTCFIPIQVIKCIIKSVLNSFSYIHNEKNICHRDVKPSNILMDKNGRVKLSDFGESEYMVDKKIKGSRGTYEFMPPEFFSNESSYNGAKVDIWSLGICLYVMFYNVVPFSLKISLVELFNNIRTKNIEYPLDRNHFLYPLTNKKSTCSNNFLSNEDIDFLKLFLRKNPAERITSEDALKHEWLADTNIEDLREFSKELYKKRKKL
Sequence of L-lactate dehydrogenase (Plasmodium falciparum (isolate CDC / Honduras)) (Q27743 whole entry, looked up): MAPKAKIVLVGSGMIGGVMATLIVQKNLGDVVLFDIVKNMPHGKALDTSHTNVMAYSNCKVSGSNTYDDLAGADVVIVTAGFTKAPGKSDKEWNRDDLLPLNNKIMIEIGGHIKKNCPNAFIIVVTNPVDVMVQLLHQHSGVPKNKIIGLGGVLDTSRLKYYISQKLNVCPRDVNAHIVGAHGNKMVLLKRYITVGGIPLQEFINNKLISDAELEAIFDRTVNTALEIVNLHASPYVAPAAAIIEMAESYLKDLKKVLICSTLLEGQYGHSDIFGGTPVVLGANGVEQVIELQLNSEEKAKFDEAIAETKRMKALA
Sequence of Plasmodium falciparum protein kinase 6 (PK6, PF3D7_1337100) (Q8IDW1 1-305): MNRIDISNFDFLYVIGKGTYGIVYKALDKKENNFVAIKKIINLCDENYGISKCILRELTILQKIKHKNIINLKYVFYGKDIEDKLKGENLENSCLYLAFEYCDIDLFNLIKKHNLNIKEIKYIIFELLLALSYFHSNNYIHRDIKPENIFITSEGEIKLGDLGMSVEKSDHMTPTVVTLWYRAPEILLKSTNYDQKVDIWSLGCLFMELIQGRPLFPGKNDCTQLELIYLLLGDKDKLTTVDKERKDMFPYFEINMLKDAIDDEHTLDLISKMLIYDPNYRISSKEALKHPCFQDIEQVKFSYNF
Sequence of Calcium-dependent protein kinase 1 (Plasmodium falciparum (isolate 3D7)) (P62344 whole entry, looked up): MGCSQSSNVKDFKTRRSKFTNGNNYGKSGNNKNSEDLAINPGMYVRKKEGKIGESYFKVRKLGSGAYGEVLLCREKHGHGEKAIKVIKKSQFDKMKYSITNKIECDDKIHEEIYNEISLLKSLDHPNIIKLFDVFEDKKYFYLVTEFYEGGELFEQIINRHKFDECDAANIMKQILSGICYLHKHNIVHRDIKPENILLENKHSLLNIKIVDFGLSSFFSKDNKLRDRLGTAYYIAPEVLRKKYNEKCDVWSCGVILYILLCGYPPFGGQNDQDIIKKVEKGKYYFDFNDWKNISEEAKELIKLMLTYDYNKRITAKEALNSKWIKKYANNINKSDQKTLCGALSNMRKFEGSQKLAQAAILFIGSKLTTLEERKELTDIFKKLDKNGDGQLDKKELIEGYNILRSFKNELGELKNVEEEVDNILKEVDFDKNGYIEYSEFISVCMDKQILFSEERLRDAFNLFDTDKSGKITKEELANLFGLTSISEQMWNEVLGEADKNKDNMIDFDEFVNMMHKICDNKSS

Row | Structure (SMILES) | growth inhibition [1] | inhibition [2] | inhibition [3] [%] | growth inhibition [4] | outcome [5] | outcome [6] | outcome [7] | outcome [8]
1 | Cc1ccc(NC(=O)NC2CCN(c3ccnc4cc(Cl)ccc34)C2)cc1 (stereo unspecified) | 96% (active) | 19% | 5 | 101% (active) | inactive | inactive | inactive | inactive
2 | CCN(CC)CCN(Cc1ccc(-c2ccc(C(F)(F)F)cc2)cc1)C(=O)Cn1c(SCc2ccc(F)cc2)nc(=O)c2ccccc21 | 48% | 47% | 6 | 98% (active) | inactive | inactive | inactive | inactive
3 | CC[C@H]1CN(CCCn2c3ccccc3c3ccccc32)[C@@H](CC)CN1 | -3% | 69% (active) | -6 | 89% (active) | inactive | inactive | inactive | inactive
4 | CCCN(CCC)CCCOc1ccc(C(=O)c2c(-c3ccc(OCCCN(CCC)CCC)cc3)oc3ccc(Cl)cc23)cc1 | 95% (active) | 100% (active) | -8 | 96% (active) | inactive | inactive | inactive | inactive
5 | CC(C)=CCN1CCC(C(=O)Nc2ccc(-c3nc4ccccc4[nH]3)cc2)CC1 | -1% | -2% | -3 | 95% (active) | inactive | inactive | inactive | inactive
6 | CN1CCCC1CCNc1ncc2c(-c3ccc(NC(=O)Nc4cc(C(F)(F)F)ccc4F)c(F)c3)nn(C)c2n1 (stereo unspecified) | 90% (active) | 100% (active) | 1 | 99% (active) | inactive | inactive | inactive | inactive
7 | CCCCNCc1ccc(-c2nc(CN(C(=O)Nc3cc([N+](=O)[O-])ccc3F)C3Cc4ccccc4C3)cs2)cc1 | 13% | 15% | -2 | 87% (active) | inactive | inactive | inactive | inactive
8 | COC(=O)Nc1cc(C(F)(F)F)ccc1N1CCCC(NS(=O)(=O)c2ccc(C(C)(C)C)cc2)C1 (stereo unspecified) | 90% (active) | -8% | -5 | 97% (active) | inactive | inactive | inactive | inactive
9 | CS(=O)(=O)CCNc1nccc(N2CCc3ncnc(Nc4ccc(OCc5cccc(F)c5)c(Cl)c4)c3C2)n1 | 100% (active) | 8% | -4 | 101% (active) | inactive | inactive | inactive | inactive
10 | CC(C)CC1c2[nH]c3ccccc3c(=O)c2CN1C(=O)OC(C)(C)C (stereo unspecified) | 96% (active) | 2% | -4 | 97% (active) | inactive | inactive | inactive | inactive
11 | N#Cc1ccccc1S(=O)(=O)N1CCCC(CNC(=O)[C@H](CC2CCCCC2)NC(=O)c2cc3ccccc3s2)C1 (stereo partly specified) | 92% (active) | 9% | -2 | 97% (active) | inactive | inactive | inactive | inactive
12 | Cc1c(Cl)cccc1S(=O)(=O)Nc1ccc(CCN2CCC(N)CC2)cc1 | 4% | 23% | 0 | 90% (active) | inactive | inactive | inactive | inactive
13 | c1cc(CNC2Cc3ccccc3C2)cc(-c2cnc(N3CCNCC3)nc2)c1 | 65% (active) | 43% | -9 | 93% (active) | inactive | inactive | inactive | inactive
14 | COc1ccc2ncc(F)c(CCN3CCC(CNCc4cccc5c4OCO5)CC3)c2n1 | 37% | 39% | -2 | 93% (active) | inactive | inactive | inactive | inactive
15 | c1ccc(CN2CCC(NCc3ccc(-c4cncc5ccccc45)cc3)CC2)cc1 | 19% | 21% | -3 | 98% (active) | inactive | inactive | inactive | inactive
16 | Cc1nc(N)nc(N)c1OCCCOc1ccccc1Br | 96% (active) | 57% (active) | -3 | 94% (active) | inactive | inactive | inactive | inactive
17 | COc1ccc(-c2nc(NC(=O)CS(=O)(=O)c3ccccc3)sc2C)cc1 | 82% (active) | 7% | -9 | 99% (active) | inactive | inactive | inactive | inactive
18 | NCc1ccc(CNCc2cccc(-c3ccc(-c4nc5ccccc5[nH]4)cc3)c2)cc1 | 58% (active) | 10% | -8 | 100% (active) | inactive | inactive | inactive | inactive
19 | O=C(NC(c1ccc(Cl)cc1)c1ccc2cccnc2c1O)c1ccccc1 (stereo unspecified) | 80% (active) | 44% | -2 | 87% (active) | inactive | inactive | inactive | inactive

Row | Structure (SMILES) | growth inhibition [1] | inhibition [2] | inhibition [3] [%] | growth inhibition [4] | outcome [5] | outcome [6] | outcome [7] | outcome [8]
20 | CCOC(=O)c1ccc(NC(=O)N[C@H]2CCN(CCCCCNC(=O)/C=C/c3ccc(Cl)c(Cl)c3)C2)cc1 | 1% | 21% | -4 | 98% (active) | inactive | inactive | inactive | inactive
21 | Cc1cc(N(CCO)CCCN2CCCCC2)nc(Nc2ccc(Cl)cc2)n1 | 18% | 12% | -9 | 100% (active) | inactive | inactive | inactive | inactive
22 | O=C(c1cncc(-c2ccccc2)c1)N(Cc1cncn1Cc1ccccc1F)CC1CC1 | 0% | -5% | -4 | 100% (active) | inactive | inactive | inactive | inactive
23 | O=C(CCCCCNC(=O)c1ccc(O)c(-c2ccc(Cl)c(Cl)c2)c1)NCc1cccc(C(F)(F)F)c1 | 10% | 2% | 2 | 92% (active) | inactive | inactive | inactive | inactive
24 | Cc1cc(C(F)(F)F)cc(-n2ncc(-c3ccc(C(=O)NCc4ccccc4N)cc3)c2N)n1 | 89% (active) | 10% | 3 | 99% (active) | inactive | inactive | inactive | inactive
25 | COc1cccc(CCNCCCCCCNCCc2ccc(Cl)cc2)c1 | 3% | 32% | -1 | 100% (active) | inactive | inactive | inactive | inactive
26 | NC(N)=NN=C1C=Cc2cccc3cccc1c23 | 49% | 9% | 1 | 100% (active) | inactive | inactive | inactive | inactive
27 | FC(F)(F)c1ccc2nc(-c3ccc(-c4cccc(CN5CCN(c6ccncc6)CC5)c4)cc3)[nH]c2c1 | 99% (active) | 82% (active) | 2 | 101% (active) | inactive | inactive | inactive | inactive
28 | CN1CCN(c2ccc(Nc3ncc([N+](=O)[O-])c(Nc4ccccc4O)n3)cc2)CC1 | 97% (active) | 98% (active) | -3 | 100% (active) | inactive | inactive | inactive | inactive
29 | COc1ccc(C#Cc2ccc(-c3c(C)[nH]c(C)c(Cl)c3=O)cc2)cc1 | 97% (active) | -6% | 2 | 97% (active) | inactive | inactive | inactive | inactive
30 | CC(Oc1c(C2CCN(CCCCNC(=O)c3ccc(-c4ccc(Cl)cc4)cc3)CC2)ccc2c1CCCC2)C(N)=O (stereo unspecified) | 16% | 100% (active) | 3 | 99% (active) | inactive | inactive | inactive | inactive
31 | Fc1ccccc1CNc1ncc(-c2ccsc2)c(-c2nccs2)n1 | 71% (active) | 11% | -6 | 86% (active) | inactive | inactive | inactive | inactive
32 | C=C(C)Cn1cc(C2CCN(CCCCNC(=O)c3sc(-c4ccc(Cl)cc4Cl)nc3CO)CC2)c2ccccc21 | 19% | 22% | 4 | 82% (active) | inactive | inactive | inactive | inactive
33 | Cc1[nH]c(C)c(-c2ccc(C(=O)c3ccccc3)cc2)c(=O)c1Br | 96% (active) | -10% | 1 | 95% (active) | inactive | inactive | inactive | inactive
34 | c1cc(Nc2nc(-c3ccc(-c4csc(Nc5ccncc5)n4)cc3)cs2)ccn1 | 99% (active) | 91% (active) | -4 | 100% (active) | inactive | inactive | inactive | inactive
35 | CCOc1ccc2c(c1)N(C(=O)C=Cc1ccccc1)C(C)(C)c1ssc(=S)c1-2 | 77% (active) | 3% | -1 | 83% (active) | inactive | inactive | inactive | inactive
36 | Cc1ccc(C(=O)Nc2cc(S(=O)(=O)N3CCCC3)ccc2OCC(F)(F)F)cc1 | 3% | -2% | 3 | 93% (active) | inactive | inactive | inactive | inactive
37 | CNc1ccc(CNCc2ccc(-c3ccc(-c4nc5ccc(C(F)(F)F)cc5[nH]4)s3)cc2)cc1 | 97% (active) | 44% | -2 | 102% (active) | inactive | inactive | inactive | inactive
